Screening results (PubChem)
Most compounds without a hit are left out; they make up all but 21% or so of the library.
DT40 TDP1 no CPT: qHTS for Inhibitors of human tyrosyl-DNA phosphodiesterase 1 (TDP1): qHTS in cells in absence of CPT. 420,000 compounds, 15% hits. Potency, µM (series often up to 46.2 µM), actives largely listed as inhibitors. DT40 Tdp1-/- hTDP1 cells, no CPT, ATP luminescence, 48 h; note: nearly all actives have a fitted effect of over 55% in size
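Cells were dispensed at 400 per well, compounds added by pin tool, plates incubated ≥48 hr at 37 °C, then CellTiter-Glo added for 30 min at room temperature before luminescence reading. Line: DT40 Tdp1-/- complemented with hTDP1; camptothecin omitted.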
RORgamma inh: blocks mouse ROR gamma transcriptional activity; AID 2551; Drosophila S2 Gal4-RORgamma UAS-luciferase reporter, 20 h; Potency, µM (doses to about 53.6 µM), usual class: inhibitors; P51450; 310,000 compounds, 5.4% hits; note: nearly all actives have a fitted effect of over 60% in size
Target sequence (P51450 whole entry, looked up, the tested form may be a part): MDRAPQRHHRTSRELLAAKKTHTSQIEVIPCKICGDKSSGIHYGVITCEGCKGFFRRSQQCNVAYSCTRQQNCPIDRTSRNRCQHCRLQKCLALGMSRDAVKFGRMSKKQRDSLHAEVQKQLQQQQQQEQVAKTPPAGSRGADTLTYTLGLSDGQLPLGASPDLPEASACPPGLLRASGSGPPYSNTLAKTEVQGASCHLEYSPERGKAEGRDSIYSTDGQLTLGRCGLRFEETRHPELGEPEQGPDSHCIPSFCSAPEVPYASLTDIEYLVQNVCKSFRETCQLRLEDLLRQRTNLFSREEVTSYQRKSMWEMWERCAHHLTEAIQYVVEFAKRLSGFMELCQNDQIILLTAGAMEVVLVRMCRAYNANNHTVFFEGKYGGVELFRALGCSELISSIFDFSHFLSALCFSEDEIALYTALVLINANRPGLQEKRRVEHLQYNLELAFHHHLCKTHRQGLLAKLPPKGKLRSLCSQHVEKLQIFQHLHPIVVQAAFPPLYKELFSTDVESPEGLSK
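Using a luciferase readout, inhibitors were identified by reduced reporter activity in Drosophila cells coexpressing a copper-inducible Gal4–ROR gamma fusion and UAS-driven Photinus luciferase, incubated 20 hr after 700 uM copper sulfate.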
TDP1 cell CPT: growth inhibition of DT40 Tdp1-/-;hTDP1 cells with camptothecin (screen for TDP1 inhibitors); Potency, µM (series often up to 46.2 µM), hits mostly inhibitors; 420,000 compounds, 12% hits; chicken DT40 Tdp1-/-;hTDP1 cells + 20 nM CPT, ATP luminescence, 48 h; note: nearly all actives have a fitted effect of over 55% in size
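Chicken DT40 Tdp1-/- cells stably complemented with human TDP1 were seeded at 400 cells/well in medium containing 20 nM camptothecin, exposed to pin-transferred compounds, and grown at 37 °C for at least 48 hr. Viability was read as ATP luminescence.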
ELG1 DNA repair: inhibitors of ELG1-dependent DNA repair in HEK293T cells; HEK293T ELG1-luciferase reporter, luminescence, 16 h; DNA damage induced by 5-fluorouridine; Potency, µM (titrated, usually from 46.1 µM), hits mostly inhibitors; 330,000 compounds, 2.3% hits; note: nearly all actives have a fitted effect of over 55% in size
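Overnight (16 hr) co-exposure of 2,000 cells/well to 5-fluorouridine and compound at 37 °C preceded detection. Luciferase was quantified via ONE-Glo luminescence; loss of signal denotes inhibition.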
IL1B secr inh: inhibitors of inflammasome signaling (IL-1 beta secretion). 360,000 compounds, 4.7% hits. activity change, % at 57.5 µM. AID 743279. THP-1 LPS/ATP IL-1B secretion, AlphaLISA, 16 h; stronger effect = lower value; in the data active = activity change below about -50%; inconclusive = mostly about -30% to -49%
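THP-1 cells pretreated 1 hr with compounds (up to 57.5 uM final), then stimulated with LPS (250 ng/mL final) plus ATP (1.25 mM final); secreted IL-1B measured by AlphaLISA after 16 hr, decreased signal indicating inhibition.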
VP16 counter: Gal4-VP16 reporter inhibition counter-screen; Drosophila S2 Gal4-VP16 UAS-luciferase, luminescence, 20 h; 310,000 compounds, 3.5% hits; Potency, µM (doses to about 53.6 µM), actives largely listed as inhibitors;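 note: Gal4-VP16 expression switched on by copper sulfate through the metallothionein promoter; nearly all actives have a fitted effect of over 50% in size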
Each line names hits and unclear results; the compound was inactive in the other large screens. Unless noted, calls come from the whole dose curve; as a rule, active = well fitted curve in the direction sought with a large enough effect; inconclusive = small, poorly fitted or top-dose-only effect, or another doubt; inactive = no such curve, though single readings can be large; an effect the other way counts as inactive or inconclusive.

Fc1ccc(CCNCc2ccc(Br)cc2)cc1	DT40 TDP1 no CPT inconclusive, TDP1 cell CPT inconclusive, IL1B secr inh -68
C[C@]12CC[C@H](O)C[C@H]1CC[C@@H]1[C@@H]2CC[C@]2(C)C(=O)CC[C@@H]12	DT40 TDP1 no CPT inconclusive (no result: RORgamma inh, VP16 counter)
CN1C(=O)c2ccccc2Sc2ccc(C(=O)N3CCC4(CC3)OCCO4)cc21	none
O=C1NC(=O)C(CCc2ccncc2)(CCc2ccncc2)C(=O)N1Cc1ccccc1	DT40 TDP1 no CPT inconclusive
COc1ccc(CNCCc2ccccc2F)c(OC)c1C	DT40 TDP1 no CPT 23.1µM, TDP1 cell CPT 14.6µM, IL1B secr inh -65.0
FC(F)(F)c1ccccc1CNCCc1c[nH]c2ccccc12	DT40 TDP1 no CPT 15µM, TDP1 cell CPT inconclusive
CCCCn1c(O)c(C(CC)=NCc2cc(OC)cc(OC)c2)c(=O)[nH]c1=O	DT40 TDP1 no CPT 23µM, RORgamma inh inconclusive, TDP1 cell CPT inconclusive, ELG1 DNA repair 16µM
CCNC(=O)O/N=C(\C)c1sc(-c2ccc(Cl)cc2)nc1C	DT40 TDP1 no CPT 18.4µM, TDP1 cell CPT 25.9µM, ELG1 DNA repair inconclusive
C=C(C)[C@@H]1C2C(=O)O[C@H]1[C@H]1OC(=O)[C@@]34OC3C[C@]2(O)[C@@]14C (stereo partly specified)	DT40 TDP1 no CPT inconclusive, TDP1 cell CPT inconclusive (no result: RORgamma inh, VP16 counter)
Cc1ccc2c(c1)[C@]13CCCC[C@@H]1[C@H](C2)N(C)CC3	none (no result: RORgamma inh, ELG1 DNA repair, IL1B secr inh, VP16 counter)
COc1ccc(CNCCc2c[nH]c3ccccc23)c(OC)c1C	DT40 TDP1 no CPT 7.31µM, TDP1 cell CPT 5.8µM, ELG1 DNA repair inconclusive (no result: IL1B secr inh)
COc1cc(C)c(CNCCc2c[nH]c3ccccc23)cc1C	DT40 TDP1 no CPT 7.31µM, TDP1 cell CPT 8.2µM, ELG1 DNA repair inconclusive, IL1B secr inh -71.8
Cc1ccc(S(=O)(=O)N2Cc3cc(-c4ccccc4)ccc3-n3nncc3C2)cc1	DT40 TDP1 no CPT inconclusive, TDP1 cell CPT inconclusive (no result: RORgamma inh, ELG1 DNA repair, VP16 counter)
CCC1CN2CCc3cc(OC)c(OC)cc3C2CC1CC1NCCc2cc(OC)c(OC)cc21 (stereo unspecified)	DT40 TDP1 no CPT 0.146µM, RORgamma inh 6.31µM, TDP1 cell CPT 0.206µM, VP16 counter 7.08µM (no result: ELG1 DNA repair, IL1B secr inh)
C=CCn1c(O)c(C(CC)=NCc2ccco2)c(=O)[nH]c1=O	ELG1 DNA repair inconclusive
COc1ccc(-n2c(-c3ccccc3[N+](=O)[O-])nc3ccccc3c2=O)cc1	DT40 TDP1 no CPT 14.6µM, TDP1 cell CPT 23.1µM
c1ccc(CN2COC3CCCCCC32)cc1 (stereo unspecified)	TDP1 cell CPT inconclusive (no result: RORgamma inh, ELG1 DNA repair, VP16 counter)
CCOc1ccc(N2C(=O)NC(=O)/C(=C\c3cc(OC)c(OC)cc3[N+](=O)[O-])C2=O)cc1	DT40 TDP1 no CPT inconclusive, TDP1 cell CPT inconclusive
C(=NN1CCCCCC1)c1c[nH]c2ccccc12	none (no result: RORgamma inh, ELG1 DNA repair, VP16 counter)
COc1ccccc1N1C(=O)NC(=O)/C(=C/c2ccc([N+](=O)[O-])s2)C1=O	DT40 TDP1 no CPT 15µM, TDP1 cell CPT 8.2µM, IL1B secr inh -62
O=C(NCc1ccc2c(c1)CCN2C(=O)c1ccccc1)Nc1cccc(C(F)(F)F)c1	DT40 TDP1 no CPT inconclusive, TDP1 cell CPT 14.6µM (no result: RORgamma inh, ELG1 DNA repair, IL1B secr inh, VP16 counter)
CCN(CC)P(=O)(Nc1ccc([N+](=O)[O-])cc1)c1c(C)nn(CCC#N)c1NC(=O)c1ccc(Cl)cc1Cl (stereo unspecified)	DT40 TDP1 no CPT 23µM, RORgamma inh inconclusive, TDP1 cell CPT 18µM, ELG1 DNA repair inconclusive
CC(Cc1ccc(C(C)(C)C)cc1)CN1CC(C)OC(C)C1 (stereo unspecified)	none (no result: DT40 TDP1 no CPT, TDP1 cell CPT, ELG1 DNA repair, IL1B secr inh)
COc1cccc(C2CCN(C)C2)c1 (stereo unspecified)	DT40 TDP1 no CPT inconclusive (no result: RORgamma inh, ELG1 DNA repair, VP16 counter)
Cc1c(I)c(=O)n(-c2ccccc2)n1C	DT40 TDP1 no CPT inconclusive, TDP1 cell CPT inconclusive (no result: ELG1 DNA repair, IL1B secr inh)
CC1=NNC(=O)C1Br (stereo unspecified)	DT40 TDP1 no CPT inconclusive, TDP1 cell CPT inconclusive (no result: RORgamma inh, ELG1 DNA repair, VP16 counter)
COc1ccc(Cl)cc1NC(=O)CSc1ncnc2c1oc1ccccc12	DT40 TDP1 no CPT inconclusive, TDP1 cell CPT inconclusive
Cn1c(O)c(/C=C2\N=c3ccccc3=C2CCNC(=S)NC2CC2)c(=O)n(C)c1=O	DT40 TDP1 no CPT 23.1µM, TDP1 cell CPT 14.6µM, ELG1 DNA repair inconclusive, IL1B secr inh -96.0
Brc1ccccc1-c1ccccc1	ELG1 DNA repair inconclusive
CC[C@@]1([C@@H]2O[C@@H]([C@H]3O[C@@](O)(CO)[C@H](C)C[C@@H]3C)C[C@@H]2C)CC[C@H]([C@]2(C)CC[C@]3(C[C@H](O)[C@@H](C)[C@@H]([C@@H](C)[C@@H](OC)[C@H](C)C(=O)O)O3)O2)O1 (stereo in doubt)	DT40 TDP1 no CPT 0.206µM, TDP1 cell CPT 0.231µM (no result: RORgamma inh, ELG1 DNA repair, IL1B secr inh, VP16 counter)
O=c1[nH]c(=S)[nH]c(O)c1N=Nc1ccc(S(=O)(=O)N2CCc3ccccc32)cc1	ELG1 DNA repair inconclusive
CC[C@H]1CN2CCc3cc(OC)c(OC)cc3C2C[C@@H]1C[C@H]1NCCc2cc(OC)c(OC)cc21 (stereo partly specified)	DT40 TDP1 no CPT 0.0082µM, TDP1 cell CPT 0.13µM, ELG1 DNA repair inconclusive, IL1B secr inh -107.6 (no result: RORgamma inh, VP16 counter)
